# Measurements as given in PubChem BioAssay (EPA / NIEHS).
# Values joined by “and” are separate entries in the source; they are usually repeats but may differ in a detail not shown here. Equal values may be shown once. Records with an inconclusive call do not appear. A structure can be active in one record and inactive in another. Active and inactive are the calls of the source. Rule for the calls: active = hit-call score of the fitted dose curve at least 0.9, where 1 is the maximum; inconclusive = response in the unintended direction; inactive = score below 0.9.
# Assay: TOX21_p53_BLA_p5_viability: Viability Assessment in the Tox21 HCT-116 p53 Agonism Beta-lactamase Assay, Phase 5 (AID 2283600)
# Source text: TOX21_p53_BLA_p5 is a cell-based, single-readout assay that uses HCT116, a human intestinal cell line, […] in a 1536-well plate.TOX21_p53_BLA_p5_viability is an assay readout measuring cellular ATP content and detected with CellTiter-Glo Luciferase-coupled ATP quantitation.TOX21_p53_BLA_p5_viability used a type of viability reporter where loss-of-signal activity can be used to understand changes in the cell viability. Furthermore, this assay endpoint can be referred to as a secondary readout, because this assay has produced multiple assay endpoints where this one serves a viability function. To generalize the intended target to other relatable targets, this assay endpoint is annotated to the cell cycle intended target family, where the subfamily is cytotoxicity.
# Thawing Method: Place 14 mL of pre-warmed thaw medium into a 15 mL of conical tub. Remove the vial of cells to be thawed from liquid nitrogen and thaw rapidly by placing at 37C in a water bath with gentle agitation for 1-2 minutes. Decontaminate the vial by wiping with 70% ethanol before opening in a biological safety cabinet. Transfer the vial contents drop-wise into 14 mL of thaw medium in a sterile 15-mL conical tub. Centrifuge cells at 900 rpm for 4 minutes and resuspend in thaw medium. Transfer contents to the T75 tissue culture flask containing Thaw Medium and place flask in a humidified 37C/5% CO2 incubator. Switch to growth medium at first passage.Propagation Method: Aspirate medium, rinse once in DPBS, add 0.25% Trypsin/EDTA and swirl to coat the cell evenly. Add an equal volume of Growth Medium to inactivate Trypsin after 2-3 minutes incubation at 37C. Centrifuge cells at 900 rpm for 4 minutes and resuspend in growth medium. Cell should be passage or fed at least twice a week.Assay Protocol: Harvest cells from culture in growth medium and resuspend in assay medium. 2.2 Dispense 4000 cells/5 uL/well into 1536-well black/clear bottom plates using a Multidrop dispenser. After the cells were incubated at 37C for 5 hours, 23 nL of compounds dissolved in DMSO were transferred to the assay plate by a PinTool resulting in a 217-fold dilution. Incubate the plates for 16 hours at 37C, 5% CO2. Add 1 uL of 6X LiveBLAzer FRET B/G (CCF4-AM) Substrate Mixture to each well using a BioRAPTR dispenser and incubate the plates at room temperature for 2 hours. Measure fluorescence intensity at 460 and 530 nm emission and 405 nm excitation by an Envision detector. Data is expressed as the ratio of 460nm/530nm emissions. Add 4 uL of Cell-titer Glo to each well using BioRAPTR and incubate the plates at room temperature for […]. For cell viability readout that measures cytotoxicity, 4 ul/well of CellTiter-Glo reagent was added into the assay plates using a Flying Reagent Dispenser. After 30 min incubation at room temperature, the luminescence intensity in the plates was measured using a ViewLux plate reader.
SMILES,outcome,AC50
CCCCCCCCCCCCCC[N+](C)(C)C,inactive,76.6 µM (active) and 45.3 µM (active)
CC(C)(C)c1ccc(O)c(C(C)(C)C)c1,inactive,42.7 µM (active)
CC#C[C@]1(O)CC[C@H]2[C@@H]3CCC4=CC(=O)CCC4=C3[C@@H](c3ccc(N(C)C)cc3)C[C@@]21C,inactive,
CN1CCN(c2ccccc2/C=C2\SCCN(c3ccc(Cl)c(Cl)c3)C2=O)CC1,,83.7 µM (active)
OCCC(F)(F)C(F)(F)C(F)(F)C(F)(F)C(F)(F)C(F)(F)F,inactive,
OC1CCC(C2CCCCC2)CC1 (stereo not given),inactive,
COc1ccc([N+](=O)[O-])cc1N,inactive,
Cc1ccc(S(=O)(=O)O)c(C)c1,inactive,
O=C(O)Cc1cc(I)c(Oc2cc(I)c(O)c(I)c2)c(I)c1,,49.3 µM (active)
O=C1OC2(c3ccccc31)c1cc(Br)c(O)c(Br)c1Oc1c2cc(Br)c(O)c1Br,inactive,
CCCCCCCCC(=O)O,inactive,
CC(O)CO (stereo not given),inactive,
CC(C)(C)CC(C)(C)c1ccc(O)c(-n2nc3ccccc3n2)c1,inactive,
O=[N+]([O-])c1ccc(O)cc1,inactive,
NC(=O)N1C(=O)C(C(=O)c2cc(Cl)cs2)c2cc(F)c(Cl)cc21 (stereo not given),inactive,
COCC(C)O (stereo not given),inactive,
CCC(C)(C)C1CCC(O)CC1 (stereo not given),inactive,
C[C@@H]1C[C@H]2[C@@H]3CCC4=CC(=O)C=C[C@]4(C)[C@@]3(F)[C@@H](O)C[C@]2(C)[C@@]1(O)C(=O)COP(=O)(O)O,inactive,
CCCCCCCCCCCCN1CCCC1=O,,45.3 µM (active)

SMILES,outcome,AC50
CC[C@H](c1ccc(O)cc1)[C@@H](CC)c1ccc(O)cc1,inactive,75.7 µM (active)
CCCOc1sc(C(=O)N2CCC(c3cc(CN)ccc3F)CC2)c(C)c1Br,,80.1 µM (active)
CC1=C(/C=C/C(C)=C/C=C/C(C)=C/C(=O)O)C(C)(C)CCC1,inactive,
Cc1cc(C)c(O)c(C)c1,inactive,
CC(C)(C)c1cccc(C(C)(C)C)c1O,inactive,
c1ccc2cc3c(ccc4ccccc43)cc2c1,inactive,
CCCCOCCO,inactive,
ClC1=C(Cl)C(Cl)(Cl)C(Cl)=C1Cl,inactive,
c1ccc2c(c1)Cc1ccccc1-2,inactive,
CC(=O)NC1(c2cccc(F)c2)CCN(CC[C@@]2(c3ccc(Cl)c(Cl)c3)CN(c3ccccc3)C(=O)CO2)CC1,,60.3 µM (active)
O=C(OCCOCCOC(=O)c1ccccc1)c1ccccc1,inactive,
CCN(CC)CCNc1ccc(CNC=O)c2sc3ccc(OC)cc3c(=O)c12,inactive,
CCc1nn(C2CCCCC2)c2cc(C3(C#N)CCC(C(=O)O)CC3)ccc12 (stereo not given),inactive,
Cc1oc(-c2ccccc2)nc1CCOc1ccc(C[C@H](Nc2ccccc2C(=O)c2ccccc2)C(=O)O)cc1,,15.5 µM (active)
O=c1c(-c2ccc(O)cc2)coc2cc(O)ccc12,inactive,
Oc1cccc(O)c1,inactive,
OC1CCCCC1,inactive,
CCc1ccc(CCOc2ccc(CC3SC(=O)NC3=O)cc2)nc1 (stereo not given),inactive,
